Assay results from PubChem BioAssay AID1851 (National Center for Advancing Translational Sciences (NCATS), 2009).
Hit rate of the full screen: of about 16,000 compounds, about 5,100 (32%) were called active. About 25% were inconclusive and are not listed. Calls follow the shape of the dose curve; as a rule, active = well fitted curve in the direction sought with a large enough effect; inconclusive = small, poorly fitted or top-dose-only effect, or effect the other way; inactive = no such curve, though single readings can be large or run the other way. Some of the results follow.

These molecules were tested against Cytochrome P450 3A4 (Homo sapiens) (UniProt P08684) (assay: Cytochrome panel assay with activity outcomes). Details: recombinant CYP, pro-luciferin dealkylation, luminescence, p450-cyp3a4; series mostly up to 57.1 µM.
% is scaled to controls: 0 for no effect and ±100 for the full control effect.

Cytochrome P450 3A4 (Homo sapiens), sequence (P08684 whole entry, looked up): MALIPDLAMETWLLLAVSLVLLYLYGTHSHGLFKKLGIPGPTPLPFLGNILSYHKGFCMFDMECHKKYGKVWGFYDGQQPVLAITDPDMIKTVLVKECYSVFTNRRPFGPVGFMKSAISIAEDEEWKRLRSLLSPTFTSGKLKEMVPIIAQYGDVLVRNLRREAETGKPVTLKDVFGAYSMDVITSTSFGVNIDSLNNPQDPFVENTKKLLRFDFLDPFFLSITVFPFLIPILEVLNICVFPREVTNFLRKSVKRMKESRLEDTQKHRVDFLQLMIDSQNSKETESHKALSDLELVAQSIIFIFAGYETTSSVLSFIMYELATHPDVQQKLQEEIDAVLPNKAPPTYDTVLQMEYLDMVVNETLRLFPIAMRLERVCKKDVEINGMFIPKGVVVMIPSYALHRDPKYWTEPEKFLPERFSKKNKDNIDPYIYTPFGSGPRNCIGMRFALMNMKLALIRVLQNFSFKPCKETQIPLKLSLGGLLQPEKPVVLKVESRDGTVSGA

AC50, inactive:
Cn1c(=O)[nH]c(=O)c2c1nc(NCCCO)n2CCCc1ccccc1
Cc1cccc2c1OCC/C2=N\NC(=O)COc1ccccc1Cl
C[n+]1cccc(CNC(=O)/C=N/O)c1
CS(=O)(=O)N1CCC2(CCCN(c3ccncc3)C2)CC1
c1ccc2[nH]c(NC3=NCCC3)nc2c1
COC(=O)[C@H]1C[C@@H]1[C@H](NC(C)=O)c1ccccc1
COCCn1c(=O)c(-c2ccc(OC)cc2)nc2cnc(N3CCOCC3)nc21
Nc1ncnc2c1ncn2[C@@H]1CCCO1
CC(=O)c1cnc2c(C(=O)O)cnn2c1C
CC(=O)NCCNc1cc(-c2ccccc2C)ncn1
O=C1NC(=O)C(c2ccccc2)(c2ccccc2)N1
Cc1c(N(C)C)c(=O)n(-c2ccccc2)n1C
Cc1ccccc1-c1cc(N(C)Cc2ccco2)ncn1
C=CCN1C(=NC(=O)CC)SC2CS(=O)(=O)CC21 (configuration not stated)
O=C(O)CC(c1ccccc1)n1cnnn1 (configuration not stated)
C[C@H](NC(=O)Cn1cncn1)c1ccccc1
C[C@]12CC3CC(N)(C1)C[C@@](C)(C3)C2
C[N+](C)(C)CCCCCC[N+](C)(C)C
COc1ccc(C(=O)N2CCC3(CCN(C(=O)Nc4cccc(F)c4)CC3)CC2)cc1
CN1CCN(c2ncc3nc(-c4ccccc4)c(=O)n(Cc4ccc(F)cc4)c3n2)CC1
CC(=O)O[C@@H](C)C[N+](C)(C)C
NC/C=C\C(=O)O

AC50, active:
c1ccc(-c2nnc(SCc3nc4ccccc4[nH]3)n2Cc2ccco2)cc1 2 µM
O=C(Nc1nnc(SCc2ccc(Cl)cc2Cl)s1)C1COc2ccccc2O1 (configuration not stated) 4.47 µM
O=C(C1CCN(S(=O)(=O)c2cccc3nsnc23)CC1)N1CCCc2ccccc21 14.1 µM
COc1ccc(C(=O)N2CCC[C@@]3(CCN(Cc4ccc(C#N)cc4)C3)C2)cc1 10 µM
CN(Cc1ccco1)c1cc(-c2ccc3c(c2)OCO3)ncn1 3.98 µM
CCC(=O)Nc1ccccc1C(=O)OCC(=O)c1cccc2ccccc12 11.2 µM
Cc1noc(C)c1-c1ccc2ncnc(N(C)Cc3ccco3)c2c1 25.1 µM
COc1ccc2[nH]cc(CCNc3ccnc(-c4cccnc4)n3)c2c1 1.26 µM
C=CCSc1ncccc1C(=O)NCc1ccc(C)cc1 11.2 µM
Cn1c(=S)c2[nH]c(SCc3cccnc3)nc2n(C)c1=O 3.16 µM
COc1ccc(CNc2ncncc2-c2ccc3c(c2)OCO3)c(OC)c1 0.126 µM
O=C(c1n[nH]c(=O)c2ccccc12)N1CCN(C2c3ccccc3-c3ccccc32)CC1 11.2 µM
N#Cc1cccc(-c2cncnc2NCc2cccnc2)c1 1.26 µM
O=C(c1ccc2c(=O)n(Cc3ccco3)c(=S)[nH]c2c1)N1CCN(c2ccccc2)CC1 6.31 µM
CCCCOc1ccc(C(=O)N/C(=C\c2cccc([N+](=O)[O-])c2)C(=O)OCCC)cc1 1 µM
O=C(c1cccc(F)c1)N1CCC[C@@]2(CCN(c3ccncc3)C2)C1 0.316 µM
O=C(CSc1nc2ccccc2s1)N1c2ccccc2Sc2ccccc21 11.2 µM
Cn1nc(C(F)(F)F)c(/C=N/OC(=O)c2ccccc2Cl)c1SCc1ccc(Cl)cc1 7.08 µM
CCn1c(COc2ccc(C)cc2)nnc1SCc1ccc(C#N)cc1 2 µM
Cc1cccc(CNc2ncncc2-c2ccc(C(=O)N(C)C)cc2)c1 0.631 µM
O=C(c1cnccn1)N1CCC2(CCCN(c3ccccc3)C2)CC1 1.58 µM
O=C(Nc1cccnc1)c1ccc2snnc2c1 11.2 µM
COc1ccc(C(C(=O)Nc2ccc(F)cc2)N(C(=O)Cn2nnc3ccccc32)C2CC2)cc1 (configuration not stated) 3.55 µM
CCC(C)N1C(=O)C2C(C(=O)Nc3cccc(OC)c3)C3C=CC2(O3)C1C(=O)NC1CCCCC1C (configuration not stated) 15.8 µM
Cc1ccc(CNC(=O)CN2C(=O)COc3ccc(C)cc32)cc1 1.78 µM
CCN(CC)C(=O)C1=C(C)NC(=S)NC1c1cn(-c2ccccc2)nc1-c1ccc(Cl)cc1 (configuration not stated) 7.08 µM

activity, negative = inhibition, inactive:
COc1nc(N)nc2c1ncn2[C@@H]1C[C@H](O)[C@@H](CO)O1 -13.7% [at 11.4 µM]
O=C(O)CSSCC(=O)O -6.12% [at 11.4 µM]
O=C(O)c1ccc(C(=O)Nc2cccc3ccccc23)c(C(=O)O)c1 -18.5% [at 11.4 µM]
Cc1c(NC(=O)CSc2nnnn2C)c(=O)n(-c2ccccc2)n1C -2.31% [at 2.29 µM]
COc1cccc2c1C(=N)c1c(O)c3c(c(O)c1C2=O)C[C@](O)(C(C)=O)C[C@@H]3O[C@H]1C[C@H](N)[C@@H](O)[C@H](C)O1 -16% [at 11.4 µM]
O=C(O)C1CC2(C1)CC(C(=O)O)C2 (configuration not stated) 5.16% [at 11.4 µM]
O=C(O)[C@H](Cc1ccc(O)c([N+](=O)[O-])c1)N1C(=O)c2ccccc2C1=O 6.92% [at 11.4 µM]
CN(CCO)Cc1ncccc1O -9.73% [at 11.4 µM]
N[C@@H](Cc1cccc([N+](=O)[O-])c1)C(=O)O -9.82% [at 11.4 µM]
Clc1ccccc1C(Nc1ncccn1)Nc1ncccn1 4.33% [at 11.4 µM]
O=C(O)c1ccc(Sc2nnnn2-c2ccccc2)c([N+](=O)[O-])c1 -2.88% [at 11.4 µM]
Nc1ccc(N=Nc2c(S(=O)(=O)O)cc3ccccc3c2S(=O)(=O)O)cc1 5.34% [at 11.4 µM]
CCc1ccc(OCC(=O)NC(=S)Nc2ccc(F)cc2)c(Br)c1 -0.136% [at 2.29 µM]
N=c1nc(N)nc(N)n1-c1ccc(S(N)(=O)=O)cc1 -8.91% [at 11.4 µM]
